# Source: PubChem BioAssay AID488821 (National Center for Advancing Translational Sciences (NCATS), 2010)
# Results filed as inconclusive are left out. Entries that show only a call come without a potency. The source made the active and inactive calls. The call rests on the fitted dose curve; in most records, active means well fitted inhibition curve with a large enough effect; inconclusive means small, poorly fitted or top-dose-only effect, or effect the other way; inactive means flat fitted curve, though single readings scatter.
# Experiment: Counterscreen Assay for Enhancers of SMN2 Splice Variant Expression: Modulation of SMN1 Expression for Further Probe SAR
# Conditions: HEK293 SMN1-luciferase reporter, luminescence, 30-36 h; series mostly up to 46.1 µM
# Description: NIH Chemical Genomics Center [NCGC] NIH Molecular Libraries Probe Production centers Network [MLPCN] MLPCN Grant: R03 MH084179-01 Assay Submitter (PI): Elliot Androphy NCGC Assay Overview: Spinal muscular atrophy (SMA) is caused by insufficient levels of the survival motor neuron protein SMN. The SMN locus on chromosome 5q13 contains two inverted copies of SMN called SMN1 and SMN2 which are 99% identical at the amino acid level. SMN1 is a fully functional protein and SMN2 skips exon 7 90% of the time. Skipping of exon 7 produces non-functional protein product. 10% of the SMN2 protein includes exon 7 and is fully functional. In the SMA disease state, mutations in the SMN1 locus are the cause of the disease state. Because only 10% of SMN2 is of the fully functional form, it is not sufficient to overcome the deficiency produced by the loss of the SMN1 product. A therapy that either increases the amount of SMN2 product made increases the inclusion of exon 7 has been proposed for the treatment of SMA. We have designed an assay to identify small molecules that can increase the amount of functional SMN2 product by appending a luciferase reporter gene after the native SMN2 gene, such that inclusion of exon 7 in the expressed product places the luciferase sequence in frame, thus generating functional luciferase enzyme. As a counterscreen for nonspecific modulators of expression, we have run compounds through a similar assay that measures expression of an SMN1-luciferase chimera.
# NCGC Assay Protocol Summary: This screen utilizes a luciferase reporter gene assay, combining the promoter with the major portion of the native SMN1 cDNA (exons 1 -7, intron 8 , exon 8 fused to luciferase) stably expressed in HEK293 cells. Compounds that increase luciferase signal presumably enhance expression of the functional SMN1 splice variant. Passaging media contained DMEM w/ glutamax (+phenol red) 10% FCS, 1x pen/strep, 200 ug/ml hygro, 1x sodium pyruvate. Assay media contained DMEM w/ glutamax (-phenol red) 10% FCS, 1x pen strep, 1x pyruvate Sequence, Parameter, Value, Description (1) Cells, 5 uL, 2000 cells/well, 1536 TC treated White solid bottom plate (2) Time, 10-12 hours, 37C 5% CO2 (3) Compound, 23 nl, MLSMR Library (4) Control Compound, 23 nL, Sodium butyrate st 4.5mM (final) conc (5) Time, 30-36 hours, 37C 5% CO2 (6) Reagent, 3 ul, One Glo (TM) from Promega (7) Time, 5-15 minutes, Room temp (8) Detector, Viewlux: luminescent read, 60 second integration, high speed 2x binning Keywords: Spinal muscular atrophy, SMA, SMN2, high throughput screening, MLSMR, MLPCN, NIH Roadmap, qHTS and NCGC
row,SMILES,Potency
1,NC(=O)C1CCN(c2nc(-c3ccccc3)cs2)CC1,inactive
2,COc1ccccc1-c1csc(N2CCC(C(N)=O)CC2)n1,inactive
3,CC(C)(C)c1ccc(-c2csc(N3CCC(C(N)=O)CC3)n2)cc1,inactive
4,Nc1nc(N)c2c(OCC3CCN(Cc4ccccc4F)CC3)cccc2n1,19400 nM (active)
5,CC(=O)C1CCN(c2ncc(-c3ccc4c(c3)OCCCO4)s2)CC1,4870 nM (active)
6,O=C(NCCCCc1ccccc1)C1CCN(c2nc(-c3ccc(Br)cc3)cs2)CC1,inactive
7,Cc1cccc(-c2csc(N3CCC(C(N)=O)CC3)n2)c1,inactive
8,CN(C)c1cccc(-c2nccc(N3CCC(C(N)=O)CC3)n2)c1,inactive
9,NC(=O)C1CCN(c2ncc(-c3ccc4c(c3)OCCCO4)s2)CC1,487 nM (active)
10,CN(C)c1cccc(-c2nnc(N3CCC(C(N)=O)CC3)s2)c1,6140 nM (active)
11,O=C(C1CCN(c2nc(-c3ccc(Br)cc3)cs2)CC1)N1CCNCC1,inactive
12,CN(C)c1cccc(-c2cnc(N3CCC(C(N)=O)CC3)s2)c1,772 nM (active)
13,O=C(Nc1ccccc1)C1CCN(c2nc(-c3ccc(Br)cc3)cs2)CC1,inactive
14,N#Cc1ccccc1-c1csc(N2CCC(C(N)=O)CC2)n1,inactive
15,CC(C)Oc1ccc(-c2csc(N3CCC(C(N)=O)CC3)n2)cc1,inactive
16,CS(=O)(=O)N1CCN(c2nc(-c3ccc(Br)cc3)cs2)CC1,inactive
17,N#Cc1cccc(-c2csc(N3CCC(C(N)=O)CC3)n2)c1,inactive
18,NC(=O)C1CCN(c2ncc(-c3ccc4c(c3)OCO4)s2)CC1,972 nM (active)
19,O=C(O)C1CCN(c2ncc(-c3ccc4c(c3)OCCCO4)s2)CC1,244 nM (active)
20,NC(=O)C1CCN(c2ncc(Br)cn2)CC1,inactive

row,SMILES,Potency
1,Cc1cnc(N2CCC(C(N)=O)CC2)nc1-c1cccc(N(C)C)c1,inactive
2,CN(C)c1cccc(-c2ncc(F)c(N3CCC(C(N)=O)CC3)n2)c1,inactive
3,NC(=O)C1CCN(c2nc(-c3ccc(C(F)(F)F)cc3)cs2)CC1,inactive
4,Brc1ccc(-c2csc(N3CCNCC3)n2)cc1,30700 nM (active)
5,NC(=O)C1CCN(c2nc(-c3cccc([N+](=O)[O-])c3)cs2)CC1,inactive
6,CC(=O)Nc1ccc(-c2csc(N3CCC(C(N)=O)CC3)n2)cc1,inactive
7,NC(=O)C1CCN(c2nc(-c3ccc4c(c3)CCO4)cs2)CC1,inactive
8,CC(=O)C1CCN(c2ncc(-c3cccc(N(C)C)c3)s2)CC1,12200 nM (active)
9,COc1cc(OC)cc(-c2csc(N3CCC(C(N)=O)CC3)n2)c1,inactive
10,CN(C)c1cccc(-c2cc(N3CCC(C(N)=O)CC3)ncn2)c1,inactive
11,COc1ccc(-c2cnc(N3CCC(C(N)=O)CC3)s2)cc1OC,inactive
12,CCOC(=O)C1CCN(c2ncc(-c3ccc4c(c3)OCCCO4)s2)CC1,387 nM (active)
13,NC(=O)C1CCN(c2ncc(Br)s2)CC1,inactive
14,CNC(=O)C1CCN(c2nc(-c3ccc(Br)cc3)cs2)CC1,inactive
15,CC(=O)N1CCN(c2nc(-c3ccc(Br)cc3)cs2)CC1,15400 nM (active)
16,NC(=O)N1CCN(c2nc(-c3ccc(Br)cc3)cs2)CC1,inactive
17,NC(=O)C1CCN(c2nccc(Cl)n2)CC1,inactive
18,CSc1ccc(-c2cnc(N3CCC(C(N)=O)CC3)s2)cc1,972 nM (active)
19,CN(C)c1cccc(-c2cnc(N3CCC(C(N)=O)CC3)nc2)c1,1220 nM (active)
20,Cc1ccc(-c2cnc(N3CCC(C(N)=O)CC3)s2)cc1,2440 nM (active)
